Results reported in PubChem BioAssay AID2391 (Southern Research Specialized Biocontainment Screening …, 2010).
Out of some 310,000 compounds screened, about 410 (0.13%) were called active. Roughly 2% stayed inconclusive and do not appear here. No rule for the calls is given here. Not all results are given here. Results with a measured potency or affinity are listed apart.

Experiment: inhibition of RSV-induced cytopathic effect – HEp-2 cells, primary 10 µM value included (AID 2391)
Conditions: at 10 µM, active compounds read high

CPE inhibition, inactive:
[O-]/[N+](=C/c1ccco1)c1ccccc1 2.24%
COc1cccc(NC(=O)c2ccccc2C(F)(F)F)c1 1.62%
O=C(c1ccc(Cl)c(S(=O)(=O)N2CCOCC2)c1)N1CCOCC1 -0.1%
CCCCOC(=O)c1ccc(NC(=O)c2ccc(F)cc2F)cc1 3.03%
CCOC(=O)c1sc(NC(=O)Cc2ccc(F)cc2)nc1C 17.9%
NC(=O)CCN1CCN(Cc2nc(C(c3ccccc3)c3ccccc3)no2)CC1 -0.36%
O=S(=O)(Nc1nc2ccccc2s1)c1cnc(Cl)c(Br)c1 0.69%
O=c1[nH]c(C2CCCN(S(=O)(=O)c3ccccc3)C2)nc2c1nnn2Cc1ccccc1F (stereo unspecified) 3.4%
COC(=O)c1ccc(Cn2nnc3c(=O)[nH]c(C4CCCN(S(=O)(=O)c5ccccc5Cl)C4)nc32)cc1 (stereo unspecified) 2.61%
Cc1ccc(Cn2nnc3c(=O)[nH]c(C4CCCN(S(=O)(=O)c5ccc(F)cc5)C4)nc32)cc1 (stereo unspecified) 5.93%
Cc1ccc(Cn2nnc3c(=O)[nH]c(C4CCCN(S(=O)(=O)c5ccccc5F)C4)nc32)cc1 (stereo unspecified) 4.65%
COC(=O)c1ccccc1S(=O)(=O)N1CCCC(c2nc3c(nnn3Cc3ccc(C)cc3)c(=O)[nH]2)C1 (stereo unspecified) 10.4%
Cc1ccc(Cn2nnc3c(=O)[nH]c(C4CCCN(S(=O)(=O)c5ccccc5)C4)nc32)cc1 (stereo unspecified) 13%
O=c1[nH]c(C2CCCN(S(=O)(=O)c3ccccc3)C2)nc2c1nnn2Cc1cccc(Cl)c1 (stereo unspecified) 43%
O=c1[nH]c(C2CCCN(S(=O)(=O)c3ccccc3)C2)nc2c1nnn2Cc1ccc2c(c1)OCCO2 (stereo unspecified) 60.4%
CN1CCN(/C(=N\O)c2nonc2N)CC1 -0.46%
Cc1ccc(-c2[nH]c3cc(C(=O)NCCCn4ccnc4)ccc3c(=O)c2O)cc1 1.07%
O=C(CCN1C(=O)S/C(=C\C=C\c2ccccc2)C1=O)Nc1ccc(O)cc1 -1.82%
CCOC(=O)CC(NC(=O)C(CC)c1ccccc1)c1ccccc1Cl (stereo unspecified) 3.39%
COc1ccc(N2CCN(S(=O)(=O)c3ccc(OC)c(C(=O)N4CCOCC4)c3)CC2)cc1 0.25%
COc1ccccc1C(=O)C1CCCN(C(=O)c2ccccn2)C1 (stereo unspecified) 2.51%
Cc1ccc(CN(C)C(=O)COC(=O)CSc2ccc(C(N)=O)cc2[N+](=O)[O-])cc1 -0.57%
COC(=O)c1ccc(NC(=O)c2ccccc2-c2ccccc2C(=O)O)cc1 0.77%
CCCCCCC(=O)Nc1c2c(nc3ccccc13)N(C)CC2 0.9%
O=C(Nc1ccc(F)cc1F)N1CCCC(c2nc(-c3ccc(F)cc3)no2)C1 (stereo unspecified) 14.7%
O=C(Nc1cccc(Cl)c1)Nc1nnc(CC2=CCCCC2)s1 5.11%
CCOc1ccc(S(=O)(=O)N(C)CC(=O)NCc2ccccn2)cc1Cl 1.39%
COCCN1C(=O)C(CC(=O)Nc2ccc(C(C)=O)cc2)SC1=Nc1ccccc1 (stereo unspecified) 2.47%
COCCN1C(=O)C(CC(=O)Nc2ccc(C(=O)O)cc2)SC1=Nc1ccccc1 (stereo unspecified) 1.29%
COc1ccc(OCc2n[nH]c(=S)n2Cc2ccco2)cc1 2.67%
Cc1ccc(C2C3=C(CCCC3=O)N=C3c4ccccc4C(=O)C32)cc1 (stereo unspecified) 11.5%
O=C1CCCC2=C1C(c1ccc(Cl)cc1)C1C(=O)c3ccccc3C1=N2 (stereo unspecified) 58.3%
CCOc1nc(Nc2ccc(OC)cc2)nc(N2CCOCC2)n1 2.38%
COc1ccc(C(=O)/C=C/NCc2ccc(F)cc2)cc1OC 4.99%
Cc1ccc(C)c(S(=O)(=O)N2CCCOC2CNC(=O)C(=O)NCc2cccs2)c1 (stereo unspecified) 1.48%
CCN(CC)c1ccc(CN(C(=O)c2cccs2)C2CCS(=O)(=O)C2)cc1 (stereo unspecified) 1.38%
COc1ccc(NC(=O)Nc2cc3oc4ccccc4c3cc2OC)cc1 9.45%
COc1cc2c(cc1NC(=O)Nc1ccc(C)cc1)oc1ccccc12 33%
CCS(=O)(=O)Nc1ccc(C2=NN(S(=O)(=O)CC)C(c3cccs3)C2)cc1 (stereo unspecified) 2.5%
Cc1ccc(CS(=O)Cc2ccc(C(=O)NCC(C)c3ccccc3)o2)cc1 (stereo unspecified) 1.69%
COCCCNC(=O)CN(c1cc(Cl)ccc1OC)S(C)(=O)=O 0.7%
O=C(O)c1ccc(-c2nc(-c3ccccc3Cl)cs2)cc1 15.1%
C=CCNC(=O)c1ccc(-c2nc(-c3ccc(Cl)cc3Cl)cs2)cc1 3.05%
CCOc1ccc(C(C(=O)NC2CCCC2)N(CCOC)C(=O)CNC(=O)c2ccco2)cc1 (stereo unspecified) 0.14%
CCN(c1ccccc1)S(=O)(=O)c1ccc(Cl)c(NC(=O)CSc2nncs2)c1 14.1%
CCN(c1ccccc1)S(=O)(=O)c1ccc(OC)c(NC(=O)Cc2ccc(F)cc2)c1 13.4%
Nc1nc(SCC(=O)Nc2cc(S(=O)(=O)N3CCOCC3)ccc2Cl)n[nH]1 0.46%
CS(=O)(=O)c1ccc(Cl)c(NC(=O)CSc2n[nH]c(N)n2)c1 -0.18%
CCC(C)NCC(=O)Nc1cc(S(=O)(=O)N(CC)c2ccccc2)ccc1Cl (stereo unspecified) 10.6%
CCN(c1ccccc1)S(=O)(=O)c1ccc(Cl)c(NC(=O)CSc2nnc(C)s2)c1 17.6%
CCN(c1ccccc1)S(=O)(=O)c1ccc(OC)c(NC(=O)Cc2ccc(OC)c(OC)c2)c1 8.13%
CCN(c1ccccc1)S(=O)(=O)c1ccc(Cl)c(NC(=O)CSc2nncn2C)c1 4.02%
CCC(=O)NC(=S)Nc1ccc2oc(-c3ccc(OC)cc3)nc2c1 -0.44%
Cc1[nH]c2c(Cl)cccc2c(=O)c1CN1CCCCCC1 -1.59%
CC(=O)c1ccc(C(=O)NC2CCCN(Cc3ccccc3F)C2)cc1 (stereo unspecified) -0.91%
Cc1nc(N)nc(N/N=C/c2c(F)cccc2Cl)n1 0.02%
